Structures are written as SMILES. About 13,000 (27%) of roughly 48,000 compounds showed an effect of 50% or more. This is one part of the list.

The test system of the test is Wolbachia pipientis. The test is described as follows: Anti-Wolbachia Cell-Based Screen. The format is functional. Also on record: scale not given: in the data most compounds retested in dose-response had high values. The note with it: 5 µM.
With `Cc1nn(CCO)c(C)c1CNC1CCc2c(F)cccc21` (stereo not drawn), the “Percent Effect” value is 1.037%.

Regarding `O=S(=O)(NC1CCC2(CC1)OCCO2)c1cccc(Br)c1`, the “Percent Effect” value came out at -35.45%.

On to `c1ccc(-c2nc(CNC3CCc4ncnn4C3)no2)cc1` (stereo not drawn), for which the “Percent Effect” value is recorded as 109.8%.

For the molecule `CC(N(C)Cc1nc2c(cnn2C)c(=O)[nH]1)C(C)(C)C` (stereo not drawn), the “Percent Effect” value is on record as 1.899%.

For the molecule `O=C(CN1C(=O)CCCc2sccc21)NC1CCc2nccn2C1` (stereo not drawn), the “Percent Effect” value came to -8.511%.

For `CS(=O)(=O)CCOCCNc1ccc(Br)cn1`, the “Percent Effect” value is -8.426%.

For the molecule `Cc1nc(NCc2cccc(F)c2)cc(C2CCNCC2)n1.Cl`, the “Percent Effect” value was determined as 92.9%.

Regarding `CCCc1n[nH]c(C2CN(C(=O)c3cncnc3C)CCO2)n1` (stereo not drawn), the “Percent Effect” value is 104.8%.

With `CN1CCn2c(-c3cnn(C)c3)cnc2C12CCN(CC1CC1)CC2.O=C(O)C(F)(F)F.O=C(O)C(F)(F)F.O=C(O)C(F)(F)F`, the “Percent Effect” value was -10.48%.

Consider `c1coc(-c2nnc([C@H]3CCN(Cc4ccc5c(c4)OCO5)C3)o2)c1`, for which the “Percent Effect” value amounted to -14.45%.

On to `COc1ccc(Cl)cc1NCC(=O)NCCc1ccccn1`, for which the “Percent Effect” value is 3.443%.

As to `CC(Cc1cn(CCc2nnn[nH]2)nn1)c1ccccc1` (stereo not drawn), the “Percent Effect” value stood at 103.4%.

For the molecule `CCC(CN1CCN(C)CC1)NC(=O)C1(c2cccc(F)c2)CC1.O=C(O)CC(O)(CC(=O)O)C(=O)O` (stereo not drawn), the “Percent Effect” value was 126%.

Turning to `CCn1cnnc1C1CCN(C(=O)c2cc(OC)ccc2OC)CC1`, the “Percent Effect” value is 101%.

As for `Cc1nc2ccccc2n(Cc2nnnn2C2CC2)c1=O`, the “Percent Effect” value is 11.64%.

Regarding `Nc1ncccc1C(=O)NCc1cccc(Br)c1`, the “Percent Effect” value turned out to be 158%.

`COCCCNc1cc(C(=O)N2CCOCC2)ccc1C`: the “Percent Effect” value is reported as 15.11%.

For the molecule `COCCc1noc(CN2CCN(CC(O)c3ccccc3)CC2)n1` (stereo not drawn), the “Percent Effect” value was found to be 5.305%.

For the molecule `Cn1cc(C(=O)N[C@@H]2CN(Cc3cccs3)[C@@H]3CCCO[C@@H]32)cn1.O=C(O)C(F)(F)F`, the “Percent Effect” value was -10.01%.

On to `C[C@@H]1CN(C(=O)CCN2CCCC2)CC[C@@]1(O)C1CCC1`, for which the “Percent Effect” value was -5.805%.

With `CC(C)N1CC2(CCCN(Cc3noc(C4CCCC4)n3)C2)CCC1=O` (stereo not drawn), the “Percent Effect” value is given as 0.7717%.

As to `COCCN(C(=O)c1cc(C)no1)c1ccc(C#N)cc1`, the “Percent Effect” value is reported as -3.36%.

As for `O=C(O)c1ccnc(-c2ccnc(NCCc3cscn3)n2)c1`, the “Percent Effect” value is listed as 6.299%.

In the case of `N#CC1(C(=O)N2Cc3cc(-c4cc[nH]n4)ccc3C2c2cnco2)CC1` (stereo not drawn), the “Percent Effect” value stood at -31.27%.

Turning to `COc1ccc2c3c1CN(C(=O)N(C)C)CC3=CC(C)(C)CO2`, the “Percent Effect” value is 71.28%.

Consider `Cc1nn(C)cc1C(C)Nc1ncc(C(N)=O)cc1Cl` (stereo not drawn), for which the “Percent Effect” value is -11.95%.

For `CCNC(=O)[C@@H]1C[C@@H](NC(=O)c2cccnc2O)CN1Cc1ccsc1`, the “Percent Effect” value is reported as 9.29%.

Consider `COCc1nn(CC2CC2)c2c1CN(Cc1ccco1)CC2.O=C(O)C(F)(F)F`, for which the “Percent Effect” value is given as -26.88%.

In the case of `CC(=O)N1CCCN(C(=O)NCCc2cc(Cl)cc(Cl)c2)CC1`, the “Percent Effect” value is recorded as 8.517%.

On to `O=C(c1cnco1)N1C[C@@H]2CC[C@H](Oc3ccccc3F)[C@@H]2C1`, for which the “Percent Effect” value is recorded as -11.33%.

Regarding `CN(CCS(=O)(=O)c1cc(Cl)ccc1Cl)CC(=O)Nc1cccc(F)c1`, the “Percent Effect” value is reported as -24.13%.

Turning to `Cn1cnc2c1CCN(c1ccnc(-c3ccccc3)n1)C2`, the “Percent Effect” value is given as -10.53%.

Consider `Cc1cc(C(=O)N(C)Cc2nc(-c3ccccn3)no2)c(C)o1`, for which the “Percent Effect” value turned out to be -5.968%.

Regarding `Cc1nn(C)c(C)c1C1CCCN1C(=O)c1cnc2n[nH]c(C)c2c1` (stereo not drawn), the “Percent Effect” value is listed as -6.27%.

For `c1ccc(C2CN(C3CC3)CC3(CCN(Cc4cscn4)CC3)C2)cc1` (stereo not drawn), the “Percent Effect” value was -14.1%.

`c1cc(CN2CCN(Cc3cscn3)CC2)cs1`: the “Percent Effect” value came to -0.1438%.

Regarding `Cc1nc(CN2C(=O)CC[C@@H]3[C@H]2CCN3C2CCOC2)cs1.O=C(O)C(F)(F)F` (stereo partly drawn), the “Percent Effect” value is on record as 91.6%.

On to `O=C(OCc1cccc(F)c1)c1cccc(C(=O)N2CCCC2)n1`, for which the “Percent Effect” value is -9.061%.

Consider `CCn1cc(N)c(-c2nnc3n2CCC3)n1`, for which the “Percent Effect” value is given as 92.6%.

As to `c1cc(-c2cnc(NC3CC3)nc2[C@@H]2CCCO2)ccn1`, the “Percent Effect” value is given as 175.9%.

With `Cc1cc(NC(=O)CCc2ccsc2)n(C)n1`, the “Percent Effect” value came to 5.21%.

As for `OCCN(Cc1cccnc1)c1ccc(Br)cn1`, the “Percent Effect” value is -12.52%.

On to `Cc1ccccc1CN1CCN(C(=O)c2ccn(C(C)(C)C)c2)CC1`, for which the “Percent Effect” value is on record as 106.5%.

For the molecule `O=C(Nc1cccc(OCc2cccc(F)c2)c1)C1COCCO1` (stereo not drawn), the “Percent Effect” value came to -8.331%.

Turning to `CC(C)Oc1ccc(C(=O)N2CCCC2c2cnn(C)c2)cn1` (stereo not drawn), the “Percent Effect” value came out at 97.67%.

As to `Cc1cc(NCCn2cccn2)n2ncnc2n1`, the “Percent Effect” value is -4.993%.

Take `COc1ccc(CN(Cc2cnc(N)nc2)CC2CCCO2)c(OC)c1.O=C(O)CC(O)(CC(=O)O)C(=O)O` (stereo not drawn): the “Percent Effect” value came to 113.1%.

On to `O=C(NC1CCN(c2cc(-n3ccnc3)ncn2)CC1)c1ccncc1`, for which the “Percent Effect” value was determined as 4.759%.

For `CCC(C)NS(=O)(=O)Cc1cccc(NC(=O)c2ccc[nH]2)c1` (stereo not drawn), the “Percent Effect” value turned out to be -2.911%.

With `Cc1nccn1CCC(=O)N1CCCN(CCCc2ccccc2)CC1`, the “Percent Effect” value came to 9.498%.

With `CC(NC(=O)NCCNc1cccc(F)c1C#N)c1nccs1` (stereo not drawn), the “Percent Effect” value was -8.965%.

Consider `CC(=O)N1CC2(CCN(C(=O)c3cccc4[nH]ccc34)CC2)C1`, for which the “Percent Effect” value is -2.889%.

On to `COc1ccc(CN2Cc3nnn(C)c3C(COCCN(C)C)C2)cc1.O=C(O)C(F)(F)F.O=C(O)C(F)(F)F` (stereo not drawn), for which the “Percent Effect” value was found to be 106.7%.

Consider `COc1cc(C(=O)O)ccc1OCC(=O)NC(C)c1ccc(F)cc1` (stereo not drawn), for which the “Percent Effect” value is listed as 2.572%.

With `COc1ccccc1C(C)(C)NCc1ccco1`, the “Percent Effect” value amounted to -0.6951%.

In the case of `CCC(CC)n1nc(C)cc1NC(=O)C1CCOC1` (stereo not drawn), the “Percent Effect” value is given as 10.26%.

Take `c1cncc(-c2nc(C3CC3)ncc2-c2ccnc(N3CCCC3)n2)c1`: the “Percent Effect” value was found to be 90.28%.

In the case of `Cc1nc(C2CCCN2C(=O)CCn2cncn2)no1` (stereo not drawn), the “Percent Effect” value turned out to be 102.5%.

As for `CC(C)(C)c1noc(OCC(=O)NC2CCCC2)n1`, the “Percent Effect” value was -14.46%.

For the molecule `Cc1nn(C)c(Cl)c1C1CCCN1C(=O)c1ccncc1` (stereo not drawn), the “Percent Effect” value is on record as 76.23%.

`CN1CCN(C[C@H]2CC[C@@H](Cc3ccc(CN4CCCC4)cc3)O2)CC1`: the “Percent Effect” value is -1.169%.

`O=C(O)c1ccnc(SCC(F)(F)F)c1`: the “Percent Effect” value was found to be 103%.

Consider `CCOC(=O)CNC(=O)N1CCOC(Cc2ccc(OC)cc2)C1` (stereo not drawn), for which the “Percent Effect” value is given as -5.818%.

For the origin of these results see ChEMBL document CHEMBL3988442, “University of Dundee, Small-Polar-MMV Screening Library” (2021).
